Activity calls are given as the source filed them. The calls were made as follows: active = hit-call score of the fitted dose curve at least 0.9, where 1 is the maximum; inactive = score below 0.9.
The compounds below were run on Cyclin D2 (CCND2), CCND2 (gene 894) (assay: LTEA_HepaRG_CCND2: Life Technologies and Expression Analysis (LTEA) Assay for Cyclin D2 (CCND2) using HepaRG (AID 2283449;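 also: CCND2 transcript measured by TaqMan qRT-PCR and normalised to three housekeeping genes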)). Conditions: mRNA level, 48 h; actives raise or lower the signal.
Outline: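 Chemicals in 0.5% DMSO, eight half-log concentrations from 100 uM top, were applied in duplicate for 48 h to human HepaRG cells in serum-free induction medium. CCND2 mRNA by TaqMan qRT-PCR, normalised to ACTB/GAPDH/POLR2A; bidirectional fit versus DMSO.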

Row | Compound | outcome
1 | C#C[C@]1(O)CC[C@H]2[C@@H]3CCc4cc(O)ccc4[C@H]3CC[C@@]21C | inactive
2 | COC(=O)c1ccc(C(=O)OC)cc1 | inactive
3 | C[C@]12CC[C@@H]3c4ccc(O)cc4CC[C@H]3[C@@H]1CC[C@@H]2O | inactive
4 | O=C(c1ccc(OCCN2CCCCC2)cc1)c1c(-c2ccc(O)cc2)sc2cc(O)ccc12 | inactive
5 | CCCCOCCOCCO | inactive
6 | CC/C(=C(\c1ccccc1)c1ccc(OCCN(C)C)cc1)c1ccccc1 | inactive
7 | C=C(C)C(N)=O | inactive

Each compound was assayed on Cyclin Dependent Kinase Inhibitor 1A (CDKN1A), CDKN1A (gene 1026) (assay: LTEA_HepaRG_CDKN1A: Life Technologies and Expression Analysis (LTEA) Assay for Cyclin Dependent Kinase Inhibitor 1A (CDKN1A) using HepaRG (AID 2283450)). Conditions: mRNA level, 48 h; actives raise or lower the signal.
Outline: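 Differentiated human HepaRG cells, pre-cultured 48 h, were exposed in duplicate for 48 h in serum-free induction medium to eight half-log concentrations up to 100 uM (0.5% DMSO). CDKN1A mRNA was measured by qRT-PCR, normalized to ACTB/GAPDH/POLR2A, bidirectionally fitted versus DMSO.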

Row | Compound | outcome | AC50
8 | C#C[C@]1(O)CC[C@H]2[C@@H]3CCc4cc(O)ccc4[C@H]3CC[C@@]21C | inactive | –
9 | COC(=O)c1ccc(C(=O)OC)cc1 | inactive | –
10 | C[C@]12CC[C@@H]3c4ccc(O)cc4CC[C@H]3[C@@H]1CC[C@@H]2O | – | 80.3 µM (active)
11 | O=C(c1ccc(OCCN2CCCCC2)cc1)c1c(-c2ccc(O)cc2)sc2cc(O)ccc12 | inactive | –
12 | CCCCOCCOCCO | inactive | –
13 | CC/C(=C(\c1ccccc1)c1ccc(OCCN(C)C)cc1)c1ccccc1 | inactive | –
14 | C=C(C)C(N)=O | inactive | –

— PubChem BioAssay (EPA / NIEHS)
